Hits are enriched below; roughly 4.6% of the tested compounds scored in any of these assays.
GAA850 FXN act: FXN promoter activators, primary screen, cell-based, luciferase luminescence, HEK293 lucGAA850; 360,000 tested, 0.56% active; HEK293 lucGAA850 FXN promoter luciferase reporter, 24 h; percent of 10 µM SAHA response; activation, % at 6 µM;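 active means activation above the average of all compounds screened plus 3 SD, cutoff fixed separately per campaign, cut at about 7.5% in these data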;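 further: 0% = DMSO wells and 100% = 10 µM SAHA wells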
AHR activator: AHR activators, primary screen, cell-based, luminescence, luciferase reporter, human; activation, % at 5 µM; AID 2796, 2010; 320,000 tested, 2.5% active; AHR-responsive luciferase reporter cells; in the data active means activation above about 47%;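 further: 0% = vehicle wells and 100% = reference agonist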
Target sequence (P35869 whole entry, looked up): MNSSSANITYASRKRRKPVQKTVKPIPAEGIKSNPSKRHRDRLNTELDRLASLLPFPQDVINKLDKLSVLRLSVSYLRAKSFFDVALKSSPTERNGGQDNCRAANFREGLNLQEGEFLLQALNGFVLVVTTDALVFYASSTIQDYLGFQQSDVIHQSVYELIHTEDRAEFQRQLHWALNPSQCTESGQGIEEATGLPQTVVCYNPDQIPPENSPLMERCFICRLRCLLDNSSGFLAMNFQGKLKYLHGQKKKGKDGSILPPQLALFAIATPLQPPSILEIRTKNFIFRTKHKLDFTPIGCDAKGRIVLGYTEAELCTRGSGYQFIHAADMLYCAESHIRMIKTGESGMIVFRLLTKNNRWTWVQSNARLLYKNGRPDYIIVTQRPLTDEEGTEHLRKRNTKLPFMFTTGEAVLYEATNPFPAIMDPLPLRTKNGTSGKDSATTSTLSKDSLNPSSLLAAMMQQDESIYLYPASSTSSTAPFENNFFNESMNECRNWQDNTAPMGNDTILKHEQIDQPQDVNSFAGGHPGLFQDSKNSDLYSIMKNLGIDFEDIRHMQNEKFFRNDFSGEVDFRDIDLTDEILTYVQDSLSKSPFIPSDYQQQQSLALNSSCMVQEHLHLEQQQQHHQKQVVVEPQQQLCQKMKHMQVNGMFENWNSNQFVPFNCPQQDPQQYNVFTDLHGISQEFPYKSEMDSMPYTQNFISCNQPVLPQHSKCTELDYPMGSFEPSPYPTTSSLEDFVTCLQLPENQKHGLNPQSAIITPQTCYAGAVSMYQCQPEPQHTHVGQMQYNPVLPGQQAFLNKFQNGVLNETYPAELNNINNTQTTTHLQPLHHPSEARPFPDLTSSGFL
HSF1 inh: HSF1 inhibitors in luciferase reporter cells, primary screen, cell-based, NIH3T3, luminescence; NIH3T3-HGL HSE-luciferase, MG132-induced, luminescence 8 h; active compounds read low; activity change, negative = inhibition, % at 7.5 µM (by protocol); 300,000 tested, 0.77% active;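 active means more than half of replicate wells show activity change below -50%, luminescence cut by over half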;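 further: luciferase reports HSF-1 transcriptional activity via heat shock element; 0% = median of DMSO wells and -100% = zero luminescence signal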
HSF-1 act: HSF-1 activators, primary screen, NIH3T3-HGL cells, MG132 stress, luminescence, single point. NIH3T3-HGL HSF-1 luciferase reporter, 8 h; 100% = twice DMSO control signal. activation, % at 9 µM. AID 504408, 2011. 300,000 tested, 1.7% active;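 active means mean replicate activation of at least 50% with a set share of replicates each reaching 50%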;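 further: 0% = median of the neutral control wells and 100% = twice that signal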
The depositor's hits bear a star; x = not tested or not shown.

SMILES	GAA850 FXN act	AHR activator	HSF1 inh	HSF-1 act
Cc1ccccc1C(=O)Oc1ccccc1N1C(=O)C2CC=CCC2C1=O (centres undefined)	3	75*	3	5
O=C(Nc1ccnn1C1CCN(C(=O)Cc2cccc(Cl)c2)CC1)C1CC1	2	0	5	6
Cc1cc2nc(C3CCN(Cc4nnnn4Cc4ccccc4)CC3)[nH]c2cc1C	-2	54*	15	12
COc1cc(CNc2ccc(CNc3ncn[nH]3)cc2)ccc1OCC(=O)NC(C)(C)C	-1	56*	12	14
COc1ccc(C2=Nn3c(nnc3-c3ccccc3OC)SC2)cc1OC	7	35	-16	-17
Cc1ccc(/C(C#N)=C\c2cn(C)c3ccccc23)cc1	x	75*	x	x
O=C(Nc1ccccc1F)c1ccc(CSc2ncccn2)cc1	6	-1	0	10
N/C(=N\OC(=O)Cc1ccccc1[N+](=O)[O-])c1ccccn1	4	5	2	-4
CC1CCN(C(c2ccc(N(C)C)cc2)c2nnnn2Cc2ccccc2)CC1 (centres undefined)	1	4	48	66*
O=C(Nc1ccc(F)c(F)c1)c1ccc2c(c1)OCO2	4	5	13	34
CC1(C)Oc2ccc(C(=O)NC3CCCC3)cc2N(CC(=O)N2CCOCC2)C1=O	0	-1	4	7
CSCCC(NC(=O)c1ccc(C(C)(C)C)cc1)C(=O)OCC(=O)N1CCCC1=O (centres undefined)	2	-2	x	x
O=C(OCc1c(-c2ccccc2)ncc2ccccc12)c1cccc(Br)c1	0	5	x	x
O=C(NCc1ccccn1)c1ccc2c(=O)n3nc(Nc4ccccc4)sc3nc2c1	0	4	-9	-12
COc1ccc(C2=NCCn3nc4ccccc4c32)cc1	2	54*	x	x
O=C(CCSc1nnc(-c2ccncc2)o1)Nc1ccccc1	3	-6	4	-1
O=C1NC(c2ccccn2)Nc2sc3c(c21)CCC3 (centres undefined)	4	19	2	28
Cc1oc2c(c1C(=O)NCc1cccnc1)C(=O)c1ccccc1C2=O	x	-15	-95*	-94
CCOC(=O)C1CCN(S(=O)(=O)c2cccc3nonc23)CC1	-1	-4	-10	-13
CCc1ccc(OCC(=O)NC(=S)Nc2ccc(C(C)=O)cc2)c(Br)c1	0	76*	-26	-45
COC(=O)CSc1nc(-c2ccccc2)nc2ccc(F)cc12	-1	35	-5	19
CCCN1CCC2(CC1)C(C#N)=C(N)Oc1c2sc2nc(C)cc(C)c12	1	61*	-5	-11
COc1cc2sc3ccc(-c4ccc(CN5CCOCC5)cc4)cc3c(=O)c2cc1OC	1	52*	x	x
CCn1c(C)cc(/C=C2/NC(=O)N(CC(=O)Nc3cccc(C)c3)C2=O)c1C	0	11	-1	-1
CNC(=O)/C(C#N)=C/c1c(N(Cc2ccccc2)Cc2ccccc2)nc2c(C)cccn2c1=O	2	-1	1	24
SMILES	GAA850 FXN act	AHR activator	HSF1 inh	HSF-1 act
CCOC(=O)N1C(=O)[C@@](CC)(c2ccccc2)N1C(=O)OCC	-1	3	-55*	-65
Cc1cc(C)c2nc3sc(C(=O)N4CCOCC4)c(N)c3cc2c1	1	72*	-33	-40
CCc1ccc(Nc2nc(N)nc(CSc3nnnn3-c3ccccc3)n2)cc1	1	50*	9	7
CCOc1ccc(-c2nnc(SCc3nnc(-c4ccccc4)o3)n2-c2ccccc2F)cc1	0	7	2	8
O=C(c1cccn2c(=O)c3ccccc3nc12)N1CCN(c2ccccn2)CC1	-1	2	6	17
c1ccc(-c2csc(Nc3ccc4c(c3)OCCO4)n2)cc1	5	61*	-3	14
O=C1OC(Cc2ccccn2)C(=O)C1=C1SCCS1 (centres undefined)	2	60*	11	3
COc1ccc(CN2CCC(C(=O)Nc3ccc(Oc4cccnc4)cc3)CC2)c(C)c1C	-3	0	-83*	-88
O=c1[nH]ncc(N/N=C/c2ccccc2)c1Cl	2	-1	-3	-2
O=C(Cc1ccccc1)Nc1nc(-c2cccs2)cs1	5	-9	22	20
O=C(CSc1nc2c(c(=O)n1-c1ccc(F)cc1)SCC2)Nc1ccc2c(c1)OCO2	-2	4	1	-4
C(=N\NC1=Nc2cccc3cccc1c23)/c1cccnc1	4	74*	18	26
COC(=O)c1cnn2c(C(F)(F)F)cc(-c3ccccc3)nc12	2	2	-9	4
CN(C)c1ccc(Nc2cc(Cl)ncn2)cc1	4	73*	5	15
CCOC(=O)CC(NC(=O)Cc1ccccc1)c1ccccc1Cl (centres undefined)	3	0	1	-11
CCNC(=O)/C(C#N)=C/c1c(N(Cc2ccccc2)Cc2ccccc2)nc2ccccn2c1=O	3	3	22	66*
O=C(/C=C/c1ccc(F)cc1)c1ccccc1Br	9.3*	-3	7	10
Cc1cn([C@H]2C[C@H](O)[C@@H](CNCc3cc(Br)ccc3OCc3ccccc3)O2)c(=O)[nH]c1=O	-2	x	x	x
COc1cc(C(=O)Nc2cc(C)ccn2)cc(OC)c1OC	-3	56*	5	13
COc1ccc(-c2csc(Nc3cccnc3)n2)cc1	3	54*	-5	23
O=C(CCCNC(=O)c1ccc(Cl)cc1)Nc1ccc(S(=O)(=O)Nc2ncccn2)cc1	2	1	-2	-4
Cn1c(CS(=O)Cc2c(Cl)cccc2Cl)nnc1SCc1ccc(Cl)cc1 (centres undefined)	-3	-5	26	61*
COc1ccc(Cl)cc1NC(=O)CN(C)C(=O)Cn1c(=O)oc2ccccc21	1	3	-58*	-68
Cn1c(SCc2cccc(C(F)(F)F)c2)nnc1-c1ccco1	1	-3	9	59*
COc1cccc(-c2nnc(-c3ccc(C)o3)o2)c1	2	-1	28	63*
SMILES	GAA850 FXN act	AHR activator	HSF1 inh	HSF-1 act
O=C(COC(=O)COc1cccc(Br)c1)Nc1c(Cl)cccc1Cl	0	3	6	54*
CC(=O)N(c1cccc(C(F)(F)F)c1)c1nc(/C=C/C(=O)O)cs1	1	73*	10	-17
CCOC(=O)c1[nH]c2ccccc2c1NC(=O)CC(C)C	0	18	3	4
COc1ccc(CCNC(=O)CN2C(=O)C3(OCCCO3)c3ccccc32)cc1OC	-2	-3	-2	7
CCCCn1c(NC(=S)Nc2ccccc2)nc2ccccc21	0	66*	-1	6
Cn1c(SCc2nc3ccccc3c(=O)[nH]2)nc2ccccc21	1	61*	19	40
COc1ccc(Nc2nc(-c3cccs3)nc3ccccc23)cc1	0	-3	0	-9
O=C(Cc1ccccc1F)Nc1nc(-c2cccs2)cs1	0	-15	52	66*
CCCNC(=O)CSCc1nc(-c2ccc(SC)cc2)oc1C	0	-10	4	1
NS(=O)(=O)c1ccc(CCNC(=O)c2ccc(C#CC3(O)CCCCC3)cc2)cc1	-7	0	-54*	-54
O=[N+]([O-])c1c(Nc2ccc(O)cc2)cc(Cl)c2nonc12	-6	1	122	132*
